Composite z-score and z-score data for 16 compounds are collected here from PubChem BioAssay.

Active and inactive are the calls of the source.

Test [1] can be described thus: small molecules captured by biotinylated probe aFSTL3 – biochemical, small-molecule microarray, fluorescence 635/667, stem cell growth factor project, primary screen (AID 1064).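 Note: measures binding of the biotinylated anti-FSTL3 antibody to printed compounds.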 The note with it: higher = more signal.
Test [2] is described as follows: binders from COS7 lysate, DM2A8 probe, primary screen, torsin A project, cell lysate, small-molecule microarray, fluorescence 635/667 (AID 1065). The note with it: higher = more signal, COS7 lysate expressing mutant human TOR1A.
Test [3] in a line: small molecules captured by biotinylated probe aFGF2 – biochemical, small-molecule microarray, fluorescence 635/667, stem cell growth factor project, primary screen (AID 1067).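 Note: measures binding of biotinylated aFGF2 protein to printed compounds on slides; z-score merges feature fluorescence and signal-to-noise across triplicate slides.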 The note with it: higher = more signal.
Test [4] is described as follows: small molecules captured by biotinylated probe aFGF10 – biochemical, small-molecule microarray, fluorescence 635/667, stem cell growth factor project, primary screen (AID 1071).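 Note: score merges 667 nm spot intensity and signal to noise from triplicate slides.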 The note with it: higher = more signal.
The target of test [5] is Neurogenic locus notch homolog protein 2 (Homo sapiens) (UniProt Q04721). Description: small molecules binding Notch2 protein – biochemical, small-molecule microarray, 635 nm fluorescence, stem cell growth factors, primary screen (AID 1073). The note with it: higher = more signal.
Chain of Neurogenic locus notch homolog protein 2 (Homo sapiens) (Q04721 whole entry, looked up, canonical isoform): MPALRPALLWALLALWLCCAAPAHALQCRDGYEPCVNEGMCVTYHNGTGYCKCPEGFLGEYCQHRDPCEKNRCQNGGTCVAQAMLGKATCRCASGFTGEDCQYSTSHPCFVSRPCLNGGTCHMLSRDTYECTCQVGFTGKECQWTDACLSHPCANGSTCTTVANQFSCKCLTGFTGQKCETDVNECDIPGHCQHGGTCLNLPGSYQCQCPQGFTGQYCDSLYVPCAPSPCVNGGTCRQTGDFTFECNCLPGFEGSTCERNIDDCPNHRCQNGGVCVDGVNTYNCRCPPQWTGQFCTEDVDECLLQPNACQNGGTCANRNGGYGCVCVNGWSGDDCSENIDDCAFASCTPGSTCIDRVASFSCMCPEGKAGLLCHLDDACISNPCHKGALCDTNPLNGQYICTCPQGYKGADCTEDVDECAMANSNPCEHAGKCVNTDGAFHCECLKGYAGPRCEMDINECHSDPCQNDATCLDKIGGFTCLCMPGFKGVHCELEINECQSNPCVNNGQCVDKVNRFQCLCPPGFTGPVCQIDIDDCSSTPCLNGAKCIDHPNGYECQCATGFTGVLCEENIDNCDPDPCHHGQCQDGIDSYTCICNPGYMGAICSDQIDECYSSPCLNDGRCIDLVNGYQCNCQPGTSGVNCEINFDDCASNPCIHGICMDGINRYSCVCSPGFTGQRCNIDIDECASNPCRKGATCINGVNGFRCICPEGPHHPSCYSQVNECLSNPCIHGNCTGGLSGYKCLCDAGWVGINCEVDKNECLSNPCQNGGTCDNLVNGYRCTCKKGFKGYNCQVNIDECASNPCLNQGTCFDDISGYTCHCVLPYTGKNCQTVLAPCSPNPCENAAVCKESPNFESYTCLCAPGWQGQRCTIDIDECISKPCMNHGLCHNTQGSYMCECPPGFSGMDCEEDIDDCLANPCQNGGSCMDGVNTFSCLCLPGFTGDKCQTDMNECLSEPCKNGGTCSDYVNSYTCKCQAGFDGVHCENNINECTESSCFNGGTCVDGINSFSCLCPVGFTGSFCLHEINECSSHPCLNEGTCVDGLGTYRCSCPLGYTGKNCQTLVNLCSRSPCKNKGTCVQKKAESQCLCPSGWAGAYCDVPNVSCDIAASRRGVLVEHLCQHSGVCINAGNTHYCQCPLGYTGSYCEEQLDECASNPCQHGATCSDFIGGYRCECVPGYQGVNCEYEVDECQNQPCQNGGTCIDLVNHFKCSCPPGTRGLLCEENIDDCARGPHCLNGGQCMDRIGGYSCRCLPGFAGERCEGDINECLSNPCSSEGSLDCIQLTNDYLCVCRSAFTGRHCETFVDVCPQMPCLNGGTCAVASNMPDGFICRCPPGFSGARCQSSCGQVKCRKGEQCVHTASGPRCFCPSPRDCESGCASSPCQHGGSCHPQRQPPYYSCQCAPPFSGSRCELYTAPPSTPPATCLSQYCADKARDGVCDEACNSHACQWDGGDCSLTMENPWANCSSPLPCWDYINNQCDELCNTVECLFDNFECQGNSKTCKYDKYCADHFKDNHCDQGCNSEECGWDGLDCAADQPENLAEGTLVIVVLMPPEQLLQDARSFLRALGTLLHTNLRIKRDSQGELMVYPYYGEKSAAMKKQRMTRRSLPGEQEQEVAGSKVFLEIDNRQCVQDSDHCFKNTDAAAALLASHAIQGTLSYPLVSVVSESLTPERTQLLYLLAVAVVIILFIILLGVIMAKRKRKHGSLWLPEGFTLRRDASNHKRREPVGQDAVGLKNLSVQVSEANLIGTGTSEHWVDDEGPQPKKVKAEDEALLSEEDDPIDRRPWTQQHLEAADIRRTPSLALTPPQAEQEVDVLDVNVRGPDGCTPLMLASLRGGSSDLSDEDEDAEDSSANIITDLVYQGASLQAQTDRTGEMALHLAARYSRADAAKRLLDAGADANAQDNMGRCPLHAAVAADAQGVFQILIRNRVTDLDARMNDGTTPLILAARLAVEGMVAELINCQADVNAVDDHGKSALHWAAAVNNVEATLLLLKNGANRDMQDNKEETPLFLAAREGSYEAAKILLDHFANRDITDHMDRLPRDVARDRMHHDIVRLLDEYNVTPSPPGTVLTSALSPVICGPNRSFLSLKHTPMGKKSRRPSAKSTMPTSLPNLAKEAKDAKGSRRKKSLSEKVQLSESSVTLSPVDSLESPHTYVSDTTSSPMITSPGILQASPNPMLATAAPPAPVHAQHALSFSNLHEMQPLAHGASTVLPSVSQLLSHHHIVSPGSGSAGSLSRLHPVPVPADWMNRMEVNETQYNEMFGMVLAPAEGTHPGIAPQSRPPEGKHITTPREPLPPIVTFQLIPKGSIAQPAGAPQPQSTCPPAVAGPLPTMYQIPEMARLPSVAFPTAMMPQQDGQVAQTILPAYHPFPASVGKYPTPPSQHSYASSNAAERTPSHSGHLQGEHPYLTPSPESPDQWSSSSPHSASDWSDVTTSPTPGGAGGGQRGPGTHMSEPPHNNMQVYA
Test [6] has as its target Pro-neuregulin-1, membrane-bound isoform (Homo sapiens) (UniProt Q02297). Description: small molecules binding neuregulin-1 protein – biochemical, small-molecule microarray, fluorescence 635/667, psychiatric disease protein project, primary screen (AID 1075).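 Note: score combines 667 nm spot fluorescence with signal to noise.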 The note with it: NRG1 binding, 635 nm fluorescence, higher = more signal.
For test [7], the system named is Neuregulin-1 EGF-like domain. Description: small molecules binding NRG1 EGF domain – biochemical, small-molecule microarray, 635 nm fluorescence, primary screen (AID 1081).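 Note: binding of the protein to compounds printed on small-molecule microarray slides.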 The note with it: higher = more signal.
Test [8] in a line: FRG1 expression reporter modulators in myotubes – cell-based, C2C12 myotubes, firefly/Renilla luciferase, luminescence, FRG1 inhibition for FSHD, primary screen (AID 1084). The note with it: FRG1 promoter luciferase, higher = more signal, called active from +8 up or from −8 down.
The nature of test [9]: small molecules captured by biotinylated probe aFST – biochemical, small-molecule microarray, fluorescence 635/667, stem cell growth factor project, primary screen (AID 1086).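 Note: score merges 667 nm fluorescence with signal-to-noise of each printed compound spot.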 The note with it: higher = more signal.
Test [10] is described as follows: binders of probe aHhip on microarray, primary screen, stem cell growth factor project, biochemical, small-molecule microarray, fluorescence 635/667 (AID 1087).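 Note: score merges spot fluorescence at 667nm with spot signal to noise ratio.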 The note with it: higher = more signal.

Chain of Pro-neuregulin-1, membrane-bound isoform (Homo sapiens) (Q02297 whole entry, looked up, the tested form may be a part, canonical isoform): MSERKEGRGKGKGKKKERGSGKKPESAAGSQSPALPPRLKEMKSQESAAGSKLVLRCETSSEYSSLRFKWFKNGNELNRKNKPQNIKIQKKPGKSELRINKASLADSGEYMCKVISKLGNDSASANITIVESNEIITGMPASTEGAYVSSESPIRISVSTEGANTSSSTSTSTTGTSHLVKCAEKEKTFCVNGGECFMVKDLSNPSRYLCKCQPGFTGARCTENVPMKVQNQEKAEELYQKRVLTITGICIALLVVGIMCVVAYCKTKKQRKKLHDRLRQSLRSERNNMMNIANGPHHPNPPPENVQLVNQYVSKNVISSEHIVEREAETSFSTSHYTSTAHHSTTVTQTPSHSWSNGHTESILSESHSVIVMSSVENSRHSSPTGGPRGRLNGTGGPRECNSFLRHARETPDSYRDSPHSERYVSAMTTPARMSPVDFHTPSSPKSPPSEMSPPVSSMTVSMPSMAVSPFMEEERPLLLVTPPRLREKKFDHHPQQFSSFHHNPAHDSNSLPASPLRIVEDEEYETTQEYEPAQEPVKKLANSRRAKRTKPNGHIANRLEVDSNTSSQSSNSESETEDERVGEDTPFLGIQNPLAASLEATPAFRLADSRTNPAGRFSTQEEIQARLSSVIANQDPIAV

With `CN(C)CCCNC(=O)[C@@]1(Cc2ccccc2I)c2ccccc2C(=O)N(Cc2ccccc2Cl)[C@H]1c1ccc(CO)cc1`, the composite z-score in [1] was 1.17; in test [2] it was -0.576; in [3], 0.0516; in test [4] it was 0.617; in test [5] it was 0.0497; in test [6] it was 1.47. Also, the values for the composite z-score in [7], in test [9] and in [10] were 1.25, 0.294 and -0.181, respectively. The z-score in [8] was -2.07 (inactive).

Take `COCCCNC(=O)[C@]1(CCS(=O)(=O)c2ccccc2)N=C(c2ccc(OCCCO)cc2)O[C@@H]1c1ccccc1`: the composite z-score in test [1] was -0.0225; in test [2], 1.05; in test [3], 0.124; in test [4], 0.786; in [5], 1.57; in test [6], 2.12. Besides, the composite z-score in test [7] was 1.22; in [9] it was 1.26; in test [10], -0.166. In [8], the z-score was -1.91 (inactive).

Consider `O=C1OCC=C[C@H]2OC34C=CCN(CCN5CCOCC5)C(=O)[C@H]3N(CCCCCO)C(=O)[C@@H]4[C@@H]12` (stereo not given in full), for which the composite z-score in test [1] was -0.099; in test [2] it was 0.298; in [3] it was -0.128; in test [4] it was -0.191; in [5] it was 0.0385; in [6] it was -0.0529. The composite z-score in test [7] was 1.43; in test [9], -0.452; in test [10] it was -0.236. The z-score in test [8] is 0.401 (inactive).

With `COc1cc2c(cc1OC)CN(C(=O)[C@@H]1[C@H]3C(=O)O[C@H](c4ccccc4)[C@H](c4ccccc4)N3[C@H](c3ccc(OCCO)cc3)[C@@]13C(=O)Nc1ccc(C#CCCO)cc13)CC2`, the composite z-score in [1] is -0.0108; in test [2], 0.718; in [3] it was 0.105; in [4], 0.944; in [5], 1.56; in test [6] it was 1.58. The composite z-score was determined as 1.27 in [7], 0.0774 in test [9] and 0.169 in test [10]. The z-score in test [8] was 0.838 (inactive).

With `C=CCOC(=O)[C@@H]1[C@H]2C(=O)O[C@H](c3ccccc3)[C@H](c3ccccc3)N2[C@H](c2ccc(OCCOC(=O)[C@@H]3C[C@@H]4C(=O)N5CCC[C@H]5C(=O)N4[C@@H]3c3cccc(OCCO)c3)cc2)[C@@]12C(=O)Nc1ccc(I)cc12`, the composite z-score is -0.396 in test [1]; 0.313 in test [2]; -0.0927 in test [3]; 0.0951 in [4]; 0.115 in [5]; 0.311 in [6]. Further, the composite z-score was 1.17 in test [7], 0.252 in [9] and -0.236 in test [10]. The z-score in test [8] was 0.184 (inactive).

Regarding `COCCCNC(=O)[C@@]1(Cc2ccccc2N=[N+]=[N-])N=C(c2ccc(OCCCO)cc2)O[C@H]1c1ccccc1CN=[N+]=[N-]`, the composite z-score in [1] stood at 0.377; in [2], 0.556; in test [3], 0.185; in test [4], 1.07; in [5], 1.47; in test [6] it was 1.78. Besides, the results for the composite z-score in test [7], in [9] and in test [10] were 1.26, 0.893 and -0.192, respectively. The z-score in test [8] is -0.344 (inactive).

As to `COC(=O)[C@@]1(Cc2ccc(F)cc2)[C@@H]2[C@@H](CC(=O)[C@H]2CC(=O)C(=O)N2CCCC2)CN1C(=O)c1ccccc1`, the composite z-score is 0.664 in test [1]; -0.196 in test [2]; 0.0255 in [3]; 0.56 in [4]; 1.71 in test [5]; 1.85 in test [6]. Further, the composite z-score in [7] was 1.12; in [9], 1.61; in test [10], -0.24. For the same compound, in test [8], the z-score was 2.38 (inactive).

Take `CO[C@H]1O[C@H](CO)[C@@H](OC(=O)Nc2cccc(F)c2)[C@H](OC(=O)Nc2ccc3c(c2)OCO3)[C@H]1OC(=O)Nc1ccc2c(c1)OCO2`: the composite z-score in [1] is -0.382; in test [2], 0.755; in test [3] it was 0.0094; in test [4], 0.358; in [5], 0.893; in test [6], 0.958. Besides, the composite z-score in test [7] is 1.17; in test [9], -0.253; in [10], -0.201. In addition, the z-score in [8] is 6.24 (inactive).

In the case of `NC(=O)NCC#Cc1ccc2c(c1)[C@]1(C(=O)N2)[C@H](c2ccc(OCCO)cc2)N2[C@H](c3ccccc3)[C@H](c3ccccc3)OC(=O)[C@H]2[C@@H]1C(=O)N1CCN(c2ncccn2)CC1`, the composite z-score is -0.584 in test [1]; 0.936 in [2]; -0.0767 in test [3]; 0.766 in test [4]; 0.0776 in test [5]; 0.29 in [6]. Also, the figures for the composite z-score in test [7], in [9] and in [10] were -0.178, -0.194 and -0.0564, respectively. In addition, the z-score in test [8] was 0.565 (inactive).

`COc1ccc(C(=O)Nc2ccc3c(c2)[C@]2(O[C@@H](CCO)[C@H]([Si](C)(C)c4ccc(OC)cc4)[C@H]2C)C(=O)N3Cc2ccccc2)cc1`: the composite z-score is 0.0295 in test [1]; 0.203 in [2]; -0.155 in [3]; -0.0615 in test [4]; 0.0879 in test [5]; 0.725 in [6]. In addition, the figures for the composite z-score in [7], in [9] and in [10] were 0.913, -0.0897 and -0.0237, respectively. In addition, the z-score in test [8] was -3.63 (inactive).

Take `COC(=O)[C@@]1(Cc2ccc(OC)cc2)[C@H]2c3cc(C(=O)N(C)C)n(CCF)c3C[C@H]2CN1C(=O)c1ccccc1`: the composite z-score in [1] worked out at 0.999; in test [2], 0.245; in test [3], 0.0398; in test [4], 0.419; in test [5] it was 1.66; in test [6], 1.97. Moreover, the composite z-score stood at 1.33 in test [7], 0.98 in test [9] and 0.31 in test [10]. In addition, in [8], the z-score was -1.11 (inactive).

As for `CCCNC(=O)[C@@H]1c2ccccc2C(=O)N(CC23CC4CC(CC(C4)C2)C3)[C@H]1c1ccc(CO)cc1`, the composite z-score in test [1] was -0.371; in [2], -0.101; in test [3], -0.0588; in test [4] it was 0.618; in test [5] it was 1.56; in test [6], 1.3. Also, the values for the composite z-score in test [7], in test [9] and in [10] were 1.26, 1.3 and 0.0373, respectively. Also, in test [8], the z-score was -2.41 (inactive).

For `[N-]=[N+]=NCc1ccccc1C[C@]1(C(=O)NCCN2CCOCC2)COC(c2ccc(OCCCO)cc2)=N1`, the composite z-score in [1] is 0.186; in [2], 1.25; in test [3], -0.0647; in test [4], 0.121; in [5], 0.973; in test [6], 1.02. Besides, the composite z-score in [7] was 1.2; in test [9], 0.817; in test [10], -0.0645. The z-score in test [8] was -2.23 (inactive).

For `COC(=O)[C@@]1(Cc2ccccc2)[C@H]2c3cc(C(=O)N4CCCC4)n(CCO)c3C[C@H]2CN1C(=O)c1ccccc1`, the composite z-score in [1] was determined as 1.35; in test [2] it was 2.52; in [3] it was 0.759; in test [4], 0.77; in test [5], 1.58; in [6], 1.62. The composite z-score was determined as 1.15 in [7], 2.6 in test [9] and 0.216 in test [10]. In addition, the z-score in test [8] is -0.292 (inactive).

`COCCOC(=O)N1C(=O)[C@@]2(c3cc(C#Cc4ccc(OC)cc4)ccc31)[C@H](C(=O)N1CCc3cc(OC)c(OC)cc3C1)[C@H]1C(=O)O[C@H](c3ccccc3)[C@H](c3ccccc3)N1[C@@H]2c1ccc(O)cc1`: the composite z-score is -0.285 in test [1]; 0.613 in [2]; -0.129 in test [3]; 0.64 in test [4]; 1.47 in test [5]; 1.17 in [6]. The results for the composite z-score in [7], in [9] and in test [10] were 1.19, -0.0689 and -0.297, respectively. The z-score in test [8] is 0.707 (inactive).

As to `COc1ccc(C#Cc2ccc3c(c2)[C@]2(C(=O)N3)[C@H](C(=O)O)[C@H]3C(=O)O[C@H](c4ccccc4)[C@H](c4ccccc4)N3[C@@H]2c2ccc(OCCO)cc2)cc1`, the composite z-score in test [1] was -0.397; in [2], 0.959; in test [3] it was -0.0344; in test [4], 0.903; in test [5] it was 0.357; in test [6], 1.88. Besides, the composite z-score in test [7] was determined as 0.976; in test [9] it was 0.794; in test [10] it was 0.122. Also, in [8], the z-score was -0.176 (inactive).
